# Reference: paper PMC4336329 (PLoS ONE, 2015)
# In all, about 310,000 compounds went through this assay and about 14,000 (4.5%) showed an effect of 50% or more. Effects have a minus sign here. The entries come from a sample that favours strong results as a whole.
# Molecular target: human ether-à-go-go-related gene (hERG) potassium channel (human, UniProt Q12809)
# Test: primary screen, population patch clamp on CHO cells stably expressing hERG; higher = less effect of the substance
# 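Further: peak tail current of the secondary pulse compared with the same well before compound.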
# human ether-à-go-go-related gene (hERG) potassium channel, sequence (Q12809 whole entry, looked up): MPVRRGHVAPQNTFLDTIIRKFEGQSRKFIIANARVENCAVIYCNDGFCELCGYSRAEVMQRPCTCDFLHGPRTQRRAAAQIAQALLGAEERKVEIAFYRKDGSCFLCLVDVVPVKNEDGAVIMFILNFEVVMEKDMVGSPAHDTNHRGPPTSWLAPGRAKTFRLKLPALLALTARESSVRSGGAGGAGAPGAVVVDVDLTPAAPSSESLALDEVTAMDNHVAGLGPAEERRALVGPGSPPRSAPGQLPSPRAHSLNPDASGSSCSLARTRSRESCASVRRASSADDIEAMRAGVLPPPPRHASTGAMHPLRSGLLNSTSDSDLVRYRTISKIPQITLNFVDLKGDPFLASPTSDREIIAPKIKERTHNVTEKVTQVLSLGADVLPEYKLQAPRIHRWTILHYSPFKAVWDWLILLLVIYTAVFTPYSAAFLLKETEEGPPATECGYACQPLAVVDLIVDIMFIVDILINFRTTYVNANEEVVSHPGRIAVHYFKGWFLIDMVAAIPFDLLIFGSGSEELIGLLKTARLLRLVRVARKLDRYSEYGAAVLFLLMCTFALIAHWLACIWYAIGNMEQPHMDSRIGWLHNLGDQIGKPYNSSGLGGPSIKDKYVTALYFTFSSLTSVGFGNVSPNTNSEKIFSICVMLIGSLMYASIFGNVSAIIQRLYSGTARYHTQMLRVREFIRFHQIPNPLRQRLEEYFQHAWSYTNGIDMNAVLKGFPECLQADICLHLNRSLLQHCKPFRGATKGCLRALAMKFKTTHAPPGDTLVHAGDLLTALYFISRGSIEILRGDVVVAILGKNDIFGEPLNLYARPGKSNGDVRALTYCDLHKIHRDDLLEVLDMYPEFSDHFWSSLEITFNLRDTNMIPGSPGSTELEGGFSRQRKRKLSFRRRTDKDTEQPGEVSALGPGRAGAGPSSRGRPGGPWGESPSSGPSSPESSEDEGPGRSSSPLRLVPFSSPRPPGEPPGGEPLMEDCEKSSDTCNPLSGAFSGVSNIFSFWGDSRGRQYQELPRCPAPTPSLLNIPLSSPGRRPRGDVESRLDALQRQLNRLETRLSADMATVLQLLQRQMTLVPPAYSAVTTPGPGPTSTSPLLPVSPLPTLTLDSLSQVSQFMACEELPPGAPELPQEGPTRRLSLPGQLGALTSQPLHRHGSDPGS
row,Compound,"hERG current change (%, negative = inhibition) at 10uM [%]"
1,COc1ccc(N2CCN(Cc3cc4c(cc3O)CCC4)CC2)cc1,-12.4
2,CC(=O)C(Sc1nn(C)c(=S)s1)C(=O)Nc1ccccc1 (stereo not shown),3.73
3,Cc1ccc(C(C(=O)NCC2CCCO2)N(Cc2ccccc2)C(=O)c2ccc(-c3ccccc3)[nH]2)o1 (stereo not shown),-7.63
4,Cc1ccc(NC(=O)CSc2nnc(-c3ccncc3)s2)cc1,5.52
5,COc1ccc(S(=O)(=O)N2CCN(CC(=O)Nc3ccc(F)c(F)c3)CC2)cc1,-66.4
6,Cc1nc(NCCc2ccc(O)cc2)c2nnn(Cc3ccccc3)c2n1,0.0141
7,CSC1=N/C(=C\c2ccc3c(c2)OCO3)C(=O)S1,12.3
8,COc1ccc(-c2nc(C)ncc2-c2csc(C)n2)c(O)c1,11
9,COC(=O)[C@@]1(Cc2ccc(F)cc2)[C@H]2c3cc(C(=O)N(C)C)n(CCc4ccc(OC)c(Br)c4)c3C[C@H]2CN1C(=O)c1ccccc1,-2.99
10,COc1cc(C(=O)OCC(=O)Nc2ccc(C)cc2)cc(OC)c1OC,28.7
11,CC(=O)CC(=O)NC(=NC1CCCCC1)Nc1nc(C)cc(C)n1,7.01
12,COc1ccccc1C(=O)COC(=O)CCNS(=O)(=O)c1ccc(C)c(C)c1,-21.9
13,COc1ccc(/C=C/C(=O)Nc2ccccc2C(F)(F)F)cc1OC,-4.62
14,Clc1c(CSc2nc3ccccc3o2)nc2sccn12,5.65
15,Cc1ccc2[nH]c(=O)c(CN(CC3CCCO3)C(=S)Nc3ccccc3)cc2c1 (stereo not shown),-8.2
16,COc1ccc(CN(Cc2ccccn2)S(=O)(=O)c2ccc(-n3cnnn3)c(OC)c2)cc1,-47.2
17,O=C(COc1ccccc1)NNc1nc2c(F)cccc2s1,32.6
18,CC(C)C12CCC(C(=O)O)C(C1)C(=O)O2 (stereo not shown),13.9
19,CCNC(=O)/C(C#N)=C/c1c(N2CCN(c3ccccc3)CC2)nc2ccccn2c1=O,-66.3
20,CCC(c1nnc(SCC(=O)Nc2ccc(C(C)=O)cc2)n1C1CCCCC1)N(C)C (stereo not shown),-9.96
21,Cc1ccc(OCC(=O)Nc2cc(S(=O)(=O)N3CCCCC3)ccc2N2CCN(C)CC2)c(C)c1,-57.7
22,COc1cccc(-c2nc(CS(=O)(=O)CC(=O)Nc3cc(C)ccc3C)c(C)o2)c1,7.02

row,Compound,"hERG current change (%, negative = inhibition) at 10uM [%]"
1,CCCC(C)NC(=O)COC(=O)c1ccc2c(c1)C(=O)N(Cc1ccco1)C2=O (stereo not shown),15.8
2,CCc1noc(C)c1C(=O)NC1CCCc2c1cnn2-c1ccc(C(C)(C)C)cc1 (stereo not shown),10.2
3,O=C(CSc1nnc(-c2ccco2)n1Cc1ccccc1)NCc1ccccc1,-51.8
4,CCOc1ccc(NC(=O)Nc2cc(-c3ccccc3)sc2C(=O)OC)cc1,-4.41
5,COc1ccc(S(=O)(=O)NCC2CCCO2)cc1NC(=O)c1ccc(Cl)cc1 (stereo not shown),-54
6,CCOC(=O)N1CCC(N2Cc3cccc(C(=O)NCc4ccc(OC)cc4)c3C2=O)CC1,-40
7,Clc1ccccc1-c1nn2c(-c3ccncc3)nnc2s1,-7.89
8,COc1ccc(-c2cn(-c3ccccc3)c3[n+]2CCS3)cc1,-38
9,C=CCN1CCN(C(=O)c2cc3c(s2)CCC(CC)C3)CC1 (stereo not shown),-57.3
10,O=C(C1CC1)N1CCN(c2ccc([N+](=O)[O-])cc2-n2cccc2)CC1,-31
11,Cc1ccc(N2CC(C(=O)Nc3nnc(SCCN4CCOCC4)s3)CC2=O)cc1C (stereo not shown),20.7
12,Cc1cccc(Cn2c(N3CCCCC3C)nc3c2c(=O)[nH]c(=O)n3C)c1 (stereo not shown),-57
13,CC(=O)N[C@@H](C)C(=O)N1CCC(n2nccc2NC(=O)CCCc2ccccc2)CC1,-2.4
14,COC(=O)c1ccccc1NC(=O)CN1CCC(C)CC1,9.3
15,CC1(c2nnc(-c3ccc(Cl)cc3)o2)CC(c2cccc(Cl)c2)=NO1 (stereo not shown),13.7
16,CCCc1cc(=O)n(-c2nc3ccccc3s2)[nH]1,11.2
17,COc1ccc(/C(O)=C2/C(=O)C(=O)N(CCN(C)C)C2c2ccc(C)cc2)cc1Cl (stereo not shown),5.16
18,Cn1c(N2CCCC2)nc2c1c(=O)n(Cc1ccc(F)cc1)c(=O)n2C,0.592
19,S=c1[nH]nc(Cc2ccccc2)n1Cc1ccco1,-5.08
20,Cc1cccc(C(=O)N(CCc2ccccc2)Cc2ccccc2)c1[N+](=O)[O-],4.17
21,O=C(NCC1CCCO1)C(c1cccs1)N(Cc1cccs1)C(=O)c1ccc(-c2ccccc2)[nH]1 (stereo not shown),7.78
